Results reported in paper PMC4552634, “A New Set of Chemical Starting Points with Plasmodium falciparum Transmission-Blocking Potential for Antimalarial Drug Discovery” (PLoS ONE, 2015).
The campaign covered roughly 13,000 compounds. About 3,200 (25%) showed an effect of 50% or more. The list shows a part of the results.

test system: P. falciparum stage V gametocytes; design: BacTiter-Glo ATP luminescence viability of purified stage V gametocytes in 384-well plates, per cent inhibition versus DMSO; conditions: 48 h, 5 µM; inhibitor

Row | SMILES | % Inhibition
1 | COc1ccc(NC(=O)/C=C/c2ccc(-c3ccc(-c4noc(C)n4)cc3)cc2)cc1OCCN(C)C [TCMDC-138985] | 62.93%
2 | COc1ccc2c(c1C1CCN(CCCCNC(=O)c3ccc(-c4ccc(Cl)cn4)cc3)CC1)CCCC2 [TCMDC-138576] | -10.77%
3 | O=C(Nc1ccccc1)N(Cc1cccc(-c2ccc(CNCc3ccc4c(c3)OCO4)cc2)c1)C1CCN(Cc2ccccc2)CC1 [TCMDC-140591] | 67.97%
4 | CO/C(=C\C=C\c1cc2cc(Cl)c(Cl)cc2[nH]1)C(=O)NCCCN(C)CCN(C)c1ccccc1 [TCMDC-139497] | -12.25%
5 | Cc1c(C(=O)N(C)C)sc2c1c(=O)n(Cc1ccccc1)c(=O)n2CC(=O)Nc1ccccc1F [TCMDC-125279] | 4.453%
6 | CCCc1cc(OCCCOc2ccccc2)ccc1OCCCON1C(N)=NC(N)=NC1(C)C [TCMDC-131328] | 103.6%
7 | CCOC(=O)c1ccc(-c2cnoc2-c2cc(CC)c(OC)cc2O)o1 [TCMDC-124201] | -15.35%
8 | Cc1noc(C)c1-c1ccc2c(Nc3ccccc3C(C)(C)C)c(C(=O)NCc3cccc4ccccc34)cnc2c1.Cl [TCMDC-136375] | -44.64%
9 | N#Cc1ccc(NC(=NCc2ccc(Cl)cc2Cl)Nc2cccc(Cl)c2Cl)c(O)c1 [TCMDC-140224] | -0.417%
10 | COc1ccc(-c2nnc(Sc3ccc(C#N)c([N+](=O)[O-])c3)n2CC(C)C)cc1 [TCMDC-135584] | 36.77%
11 | CCCC(C)NC(=O)[C@H](CC1CCCCC1)NC(=O)c1ccc(O)c(-c2cccc(C(F)(F)F)c2)c1 (some centres unmarked) [TCMDC-140808] | 13.25%
12 | O=C(Nc1ccc(N2CCN(Cc3ccccc3Cl)CC2)cc1)c1ccc([N+](=O)[O-])o1 [TCMDC-125230] | 2.358%
13 | Cc1ccc(-n2nc(-c3ccccc3)c3cc(C(=O)NCCN)sc32)cc1 [TCMDC-124776] | 110.1%
14 | Cc1cccc2[nH]c(-c3ccc(-c4cccc(NCc5cn6cccnc6n5)c4)cc3)nc12 [TCMDC-136896] | -19.99%
15 | Cn1nc(C(F)(F)F)c(-c2ccc(F)cc2)c1NC(=O)Nc1ccc(F)cc1 [TCMDC-124506] | 65.51%
16 | Cc1cc(N(CCN2CCCCC2)CCN2CCCCC2)nc(Nc2ccc(Cl)cc2)n1 [TCMDC-138002] | 37.36%
17 | CN1CCN(c2ccnc3ccc(NC(=O)Nc4ccc5c(c4)CCCC5=O)cc23)CC1 [TCMDC-139261] | -6.438%
18 | Cc1nc(C(C)Nc2nncc(-c3ccc(Cl)cc3)n2)cs1 (stereo not drawn) [TCMDC-124636] | -29.02%
19 | CC(Nc1ccc2c(c1)OCCO2)C(=O)Nc1cc(C(F)(F)F)ccc1N1CCOCC1 (centres unmarked) [TCMDC-124859] | -69.42%
20 | COc1cccc(-c2ccc3c(-c4ccc(F)cc4)cnc(N)c3c2)c1 [TCMDC-134514] | 40.73%
21 | Cc1cccc(C)c1CNc1ccnc2cc(C#N)ccc12 [TCMDC-132170] | 2.762%
22 | Cc1[nH]c(C)c(-c2ccc(Oc3ccc(Cl)c(Cl)c3)cc2)c(=O)c1Br [TCMDC-137397] | 72.37%
23 | Cc1cccc2[nH]c(-c3ccc(-c4cccc(NC(=O)Nc5ccc(F)c(F)c5F)c4)cc3)nc12 [TCMDC-133234] | -5.873%

Row | SMILES | % Inhibition
24 | Cc1ccc(NC(=O)c2ccc(CN3CCCN(Cc4cccc(O)c4)CC3)cc2)cc1C [TCMDC-136427] | 11.16%
25 | COc1cc2nc(N3CCC(CCCC4CCNCC4)CC3)nc(NCc3ccccn3)c2cc1OC [TCMDC-138494] | 104%
26 | c1cc(-c2cc3ccc(C4=NCCN4)cc3[nH]2)ccc1C1=NCCN1 [TCMDC-137748] | 20.42%
27 | COc1cc(-n2cnc3cc(-c4ccc([N+](=O)[O-])cc4)sc3c2=O)ccc1OCCN1CCCC1 [TCMDC-138916] | 104.9%
28 | O=S(=O)(Nc1cccc(CCN2CCC(N3CCCCC3)CC2)c1)c1ccc(Oc2ccccc2)cc1 [TCMDC-134072] | 70.07%
29 | O=C(Nc1ccc2c(c1)CCC2)c1cccc(N2CCN(c3ccncc3)CC2)c1 [TCMDC-135125] | 2.245%
30 | CC1CCCN(S(=O)(=O)c2ccc(NC(=O)c3cc(-c4ccccc4O)n[nH]3)cc2)C1 (centres unmarked) [TCMDC-125194] | -32.46%
31 | NC(CC1CC(=O)N1CC(=O)O)C(=O)O (centres unmarked) [TCMDC-139050] | 9.979%
32 | Cc1cc(NN=Cc2ccccn2)c2cc(C(F)(F)F)ccc2n1 [TCMDC-142022] | 35.2%
33 | Cc1[nH]c2ccccc2c1C1=CCN(CC2CC2C(=O)c2ccccc2)CC1 (centres unmarked) [TCMDC-136870] | 56.06%
34 | Cc1cccc(C)c1N1CCN(C2CCC(NC(=O)c3cc4ccccc4[nH]3)CC2)CC1 (stereo not drawn) [TCMDC-132890] | -33.12%
35 | CCC(C)NC(=O)CN1CN(c2ccccc2)C2(CCN(C(=O)c3ccc4ccccc4c3)CC2)C1=O (stereo not drawn) [TCMDC-125174] | -36.87%
36 | COc1ccc2nccc(NC(=O)N3CCC(NCc4cc5c(F)ccc(F)c5[nH]4)CC3)c2n1 [TCMDC-140784] | -20.31%
37 | CC(=O)Oc1cc(OCc2ccccc2)c(OC(C)=O)c(OCc2ccccc2)c1 [TCMDC-123938] | -24.96%
38 | COc1ccc2ncc(F)c([C@H](O)CN3CCC(NCc4ccc5c(c4)NC(=O)CS5)CC3)c2c1 [TCMDC-135827] | 14.82%
39 | Cc1cc(NC(=O)c2cc(S(=O)(=O)N3CCCCC3)ccc2C)no1 [TCMDC-124530] | 23.56%
40 | COc1ccc(CN(C)CC(O)COc2ccc(NC(=O)c3cccc4c(=O)c5cccc(OC)c5[nH]c34)cc2)cc1OC (centres unmarked) [TCMDC-131851] | 12.51%
41 | COc1ccccc1CCNc1nc(C)cc(N[C@@H](Cc2ccccc2)C(=O)Nc2ccccc2)n1 [TCMDC-134804] | 36.98%
42 | CC(Oc1cccc(Cl)c1)C(=O)N1CCc2ccccc21 (centres unmarked) [TCMDC-123685] | -22.19%
43 | Cc1cc(N)nc2ccc(-c3ccc(CN)cc3)cc12 [TCMDC-137785] | 97.26%
44 | CC(C)NCc1cccc(-c2ccc(NC(=O)c3cccc(C#N)c3)cc2)c1 [TCMDC-132672] | -57.78%
45 | CCOc1cc(C(C)C)ccc1N1CCN(CCCCNC(=O)c2ccc(NC(=O)c3ccc(Cl)cc3)cc2)CC1 [TCMDC-138519] | -10.71%
46 | COc1cc(NC(=O)N2CCOC(CCN3CCC(c4ccccc4)CC3)(c3ccc(Cl)c(Cl)c3)C2)cc(OC)c1OC (centres unmarked) [TCMDC-135349] | -27.1%

Row | SMILES | % Inhibition
47 | COc1cc(CNCCCCCCNCc2cc(OC)c(OC)c3ccccc23)c2ccccc2c1OC [TCMDC-137981] | 104.3%
48 | Cc1nc(N)nc(N)c1OCCCCCCOc1ccccc1 [TCMDC-131354] | -4.555%
49 | CO/N=C(\C)c1ccc2c(c1)CCN(CCC1CCC(NC(=O)c3cccc(-c4noc(C)n4)c3)CC1)CC2 (centres unmarked) [TCMDC-139923] | 19.53%
50 | COc1ccc(-c2ccc(NC(=O)c3ccc(C#N)cc3)cc2)cc1CN(C)CCN(C)C [TCMDC-132520] | 27.11%
51 | NC(=O)c1ccc(C(=O)Nc2cccc(-c3ccc(-c4nc5ccc(C(F)(F)F)cc5[nH]4)cc3)c2)cc1 [TCMDC-132193] | -16.46%
52 | Cc1nc(N)nc(N)c1OCc1ccc(Cl)c(Cl)c1 [TCMDC-131718] | -2.553%
53 | CO/C(=C\C=C\c1cc2cc(Cl)ccc2[nH]1)C(=O)NCCCN1CCN(c2cc(Cl)ccc2OC)CC1 [TCMDC-139242] | 50.82%
54 | CN(C)CCCOC(=O)c1cc2cc(-c3ccccc3)ccc2n1S(=O)(=O)Cc1ccccc1 [TCMDC-139121] | 46.9%
55 | CCN(CC)C(=NCCCCCCN=C(NC(=N)c1ccc(Cl)cc1)N(CC)CC)NC(=N)c1ccc(Cl)cc1 [TCMDC-131806] | 117.9%
56 | Cc1nc2nc(N)nc(N)c2c(C)c1Cc1ccc(C(N)=O)cc1 [TCMDC-137641] | 15.14%
57 | CN(C)c1ccc(-c2ccc(C(=O)NC3CCN(Cc4ccc5c(c4)OCCO5)CC3)s2)cc1 [TCMDC-134339] | -48.84%
58 | CC(C)(C)CNCC(C)(C)c1nc(-c2ccc(Cl)c(O)c2)c(-c2ccncc2)[nH]1 [TCMDC-140549] | -40.13%
59 | CCCCOc1ccc(N2C(N)=NC(N)=NC2(C)C)cc1 [TCMDC-124279] | -11.62%
60 | CCc1cn2c3c(cc(C(=O)N[C@@H](Cc4cccc(Cl)c4)[C@H](O)CNC4CCCCC4)cc13)N(C)S(=O)(=O)CC2 [TCMDC-135649] | 39.17%
61 | CO/C(=C\C=C\c1cc2cc(Cl)c(Cl)cc2[nH]1)C(=O)NCCCN1CCN(c2ccc(OC)cc2)CC1 [TCMDC-139175] | -57.04%
62 | O=C(CSc1cccc[n+]1[O-])c1ccc(Cc2ncc(C(F)(F)F)cc2Cl)s1 [TCMDC-125823] | 10.92%
63 | Cc1c(CNCCCNc2nc3ccccc3[nH]2)sc(C(F)F)c1Br [TCMDC-141323] | 13.37%
64 | O=C(Nc1cccc([N+](=O)[O-])c1)N(Cc1ccc(Cl)c(Cl)c1)C1CCNCC1 [TCMDC-141400] | 39.3%
65 | CC(C)c1cn2c3c(cc(C(=O)N[C@@H](Cc4ccccc4)[C@H](O)CNC4CCCCC4)cc13)N(C)S(=O)(=O)CC2 [TCMDC-135533] | 94.75%
66 | CCCCNS(=O)(=O)c1ccc(NC(=O)c2cc([N+](=O)[O-])ccc2Cl)cc1 [TCMDC-124345] | 83.43%
67 | Cc1cc(N[C@@H](CC(C)C)C(=O)NCCc2ccccc2)nc(NCCc2ccc(F)cc2)n1 [TCMDC-134796] | 48.22%
68 | CCOc1ccc(-n2nc3c(Cl)nnc(-c4ccccc4)c3c2-c2ccccc2)cc1 [TCMDC-123899] | -2.574%
